Assay [1] is described as follows: qHTS for Inhibitors of the Functional Ribonucleoprotein Complex (vRNP) of Lassa (LASV) Arenavirus: LASV Primary Screen - GLuc reporter signal (AID 1347082; calls by dose curve; tested in HEK293 reporter line; note: series mostly up to about 57 µM; nearly all actives have a fitted effect of over 60% in size). For orientation: Quantitative high-throughput screening tests each substance at several concentrations.
Assay [2] can be described thus: qHTS for Inhibitors of the Functional Ribonucleoprotein Complex (vRNP) of Lassa (LASV) Arenavirus: Viability assay - alamar blue signal for LASV Primary Screen (AID 1347083; calls by dose curve; tested in HEK293 reporter line; note: nearly all actives have a fitted effect of over 80% in size; note: potency is the fitted concentration of half-maximal effect; for activity change, negative = reduced viability: series mostly up to about 57 µM).
Assay [3] in a line: qHTS for Inhibitors of the Functional Ribonucleoprotein Complex (vRNP) of Lymphocytic Choriomeningitis Arenaviruses (LCMV): Viability assay - alamar blue signal for LCMV Primary Screen (AID 1347085; calls by dose curve; tested in HEK293 reporter line; note: series mostly up to about 57 µM; nearly all actives have a fitted effect of over 80% in size).
Assay [4] concerns the target Nucleoprotein (Lymphocytic choriomeningitis virus (strain Armstrong)) (UniProt P09992). In words: qHTS for Inhibitors of the Functional Ribonucleoprotein Complex (vRNP) of Lymphocytic Choriomeningitis Arenaviruses (LCMV): LCMV Primary Screen - GLuc reporter signal (AID 1347086). Note: series mostly up to about 57 µM; nearly all actives have a fitted effect of over 70% in size.

Records with an inconclusive call do not appear. A number with no mark means an inactive call. Activity calls are given as the source filed them. Unless noted, calls come from the whole dose curve.
% is set by controls: 0 for no effect and ±100 for the full control effect.

Sequence of Nucleoprotein (Lymphocytic choriomeningitis virus (strain Armstrong)) (P09992 whole entry, looked up): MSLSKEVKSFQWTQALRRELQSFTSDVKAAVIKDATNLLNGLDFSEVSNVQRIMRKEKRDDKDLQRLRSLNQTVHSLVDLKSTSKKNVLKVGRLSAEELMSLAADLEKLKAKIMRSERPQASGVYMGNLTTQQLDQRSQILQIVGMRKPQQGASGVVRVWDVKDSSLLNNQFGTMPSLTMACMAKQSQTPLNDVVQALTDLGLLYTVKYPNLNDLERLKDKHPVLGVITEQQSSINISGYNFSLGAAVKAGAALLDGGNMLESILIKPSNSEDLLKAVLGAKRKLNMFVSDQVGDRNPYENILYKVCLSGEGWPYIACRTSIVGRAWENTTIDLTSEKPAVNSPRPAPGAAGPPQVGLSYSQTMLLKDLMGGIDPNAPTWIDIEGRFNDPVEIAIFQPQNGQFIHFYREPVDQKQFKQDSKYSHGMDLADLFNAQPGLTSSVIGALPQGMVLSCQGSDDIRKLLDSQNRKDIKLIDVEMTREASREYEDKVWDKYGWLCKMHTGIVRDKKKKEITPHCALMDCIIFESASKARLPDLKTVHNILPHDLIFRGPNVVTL

In the case of `Cc1cc(=O)[nH]c(=S)[nH]1`, the Potency result in assay [1], in assay [2], in assay [3] and in assay [4] was “inactive” throughout.

Turning to `Cc1ccc(C(=O)C(C)CN2CCCCC2)cc1` (centres undefined), the Potency result in assay [1], in assay [2], in assay [3] and in assay [4] was “inactive” in each case.

Turning to `CC(=O)NS(=O)(=O)c1ccc(N)cc1`, the Potency entry in assay [1], in assay [2], in assay [3] and in assay [4] was “inactive” throughout.

Regarding `CCOc1nc2cccc(C(=O)O)c2n1Cc1ccc(-c2ccccc2-c2nn[nH]n2)cc1`, the Potency entry in assay [1], in assay [2], in assay [3] and in assay [4] was “inactive” in each case.

In the case of `CN(c1nccc(=O)[nH]1)C1CCN(c2nc3ccccc3n2Cc2ccc(F)cc2)CC1`, the Potency result in assay [1], in assay [3] and in assay [4] was “inactive” throughout. Moreover, the Potency in assay [2] is 30.6 µM (active).

`Nc1ncnc2c1ncn2[C@@H]1O[C@H](CO)[C@@H](O)[C@H]1O`: the Potency entry in assay [1], in assay [2], in assay [3] and in assay [4] was “inactive” each time.

Regarding `CO[C@@]1(NC(=O)C(C(=O)O)c2ccc(O)cc2)C(=O)N2C(C(=O)O)=C(CSc3nnnn3C)CO[C@@H]21` (some centres undefined), the Potency result in assay [1], in assay [2], in assay [3] and in assay [4] was “inactive” each time.

Turning to `COc1ccccc1OCC(O)CO` (centres undefined), the Potency result in assay [1], in assay [2], in assay [3] and in assay [4] was “inactive” throughout.

For the molecule `O=c1cc[nH]c(=O)[nH]1`, the Potency entry in assay [1], in assay [2], in assay [3] and in assay [4] was “inactive” each time.

In the case of `CCCNC(C)C(=O)Nc1c(C)csc1C(=O)OC` (centres undefined), the Potency entry in assay [1], in assay [2], in assay [3] and in assay [4] was “inactive” each time.

Regarding `COc1ccc2nc(SCc3ncc(C)c(OC)c3C)[nH]c2c1`, the Potency entry in assay [1], in assay [2], in assay [3] and in assay [4] was “inactive” throughout.

On to `S=P(N1CC1)(N1CC1)N1CC1`, for which the Potency entry in assay [1], in assay [2], in assay [3] and in assay [4] was “inactive” in each case.

For the molecule `Oc1ccccc1C=NCc1ccccc1`, the Potency result in assay [1], in assay [2], in assay [3] and in assay [4] was “inactive” each time.

Take `O=C(O)Cc1ccc(OCCNC[C@H](O)c2ccccc2)cc1`: the Potency entry in assay [1], in assay [2], in assay [3] and in assay [4] was “inactive” throughout.

In the case of `CCN(CC)CCNC(=O)COc1ccc(OC)cc1`, the Potency result in assay [1], in assay [2], in assay [3] and in assay [4] was “inactive” each time.

For the molecule `O=C1c2ccccc2CCc2ccccc21`, the Potency entry in assay [1], in assay [2], in assay [3] and in assay [4] was “inactive” each time.

Regarding `CCOC(=O)c1ccc(O)cc1`, the Potency result in assay [1], in assay [2], in assay [3] and in assay [4] was “inactive” each time.

On to `CC[N+](CC)(CCNC(=O)C(=O)NCC[N+](CC)(CC)Cc1ccccc1Cl)Cc1ccccc1Cl`, for which the Potency result in assay [1], in assay [2], in assay [3] and in assay [4] was “inactive” each time.

For the molecule `COC(=O)c1cc(Cl)ccc1NS(=O)(=O)C(F)(F)F`, the Potency result in assay [1], in assay [2], in assay [3] and in assay [4] was “inactive” each time.

Take `CC(C)(Oc1ccc(Cl)cc1)C(=O)OCCCOC(=O)C(C)(C)Oc1ccc(Cl)cc1`: the Potency result in assay [1], in assay [2], in assay [3] and in assay [4] was “inactive” each time.

For `Nc1ccc(S(=O)(=O)c2ccc(N)cc2)cc1`, the Potency entry in assay [1], in assay [2], in assay [3] and in assay [4] was “inactive” each time.

Take `COc1ccccc1N1CCN(CCCCNC(=O)c2ccc(-c3ccc(C(C)=O)cc3)cc2)CC1`: the Potency entry in assay [1], in assay [2], in assay [3] and in assay [4] was “inactive” each time.

In the case of `O=C(O)CCC(=O)O`, the Potency result in assay [1], in assay [2], in assay [3] and in assay [4] was “inactive” each time.

In the case of `Cn1c(=O)c2c(ncn2CC(=O)O)n(C)c1=O`, the Potency result in assay [1], in assay [2], in assay [3] and in assay [4] was “inactive” in each case.

`O=C(O)c1cc(O)c(O)c(O)c1`: the Potency entry in assay [1], in assay [2], in assay [3] and in assay [4] was “inactive” throughout.

Turning to `O=C(O)C(S)C(S)C(=O)O` (centres undefined), the Potency result in assay [1], in assay [2], in assay [3] and in assay [4] was “inactive” each time.

`CCOC(=O)C1=C[C@@H](OC(CC)CC)[C@H](NC(C)=O)[C@@H](N)C1`: the Potency entry in assay [1], in assay [2], in assay [3] and in assay [4] was “inactive” in each case.

For the molecule `O=C(CCN1CCC(c2ccccc2)C1)c1ccc2c(c1)OCCO2` (centres undefined), the Potency result in assay [1], in assay [2], in assay [3] and in assay [4] was “inactive” each time.

As to `CCOC(=O)c1cnc2c(cnn2CC)c1NN=C(C)C`, the Potency result in assay [1], in assay [2], in assay [3] and in assay [4] was “inactive” each time.

As for `O=C(O)Cc1sc(-c2ccccc2)nc1-c1ccc(Cl)cc1`, the Potency entry in assay [1], in assay [2], in assay [3] and in assay [4] was “inactive” in each case.

In the case of `CC1(C)S[C@@H]2[C@H](NC(=O)C(c3ccccc3)S(=O)(=O)O)C(=O)N2[C@H]1C(=O)O` (some centres undefined), the Potency result in assay [1], in assay [2], in assay [3] and in assay [4] was “inactive” each time.

As to `O=C1NCC2(CCN(CCc3ccccc3)CC2)O1`, the Potency result in assay [1], in assay [2], in assay [3] and in assay [4] was “inactive” throughout.

In the case of `N#Cc1ccc(C(c2ccc(C#N)cc2)n2cncn2)cc1`, the Potency result in assay [1], in assay [2], in assay [3] and in assay [4] was “inactive” each time.

Consider `NCCNCCNCCNCCN`, for which the activity change, negative = inhibition in assay [1] is -3.37% [at 11.5 µM]; in assay [4], -1.94% [at 11.5 µM]. The activity change, negative = reduced viability in assay [2] is 1.27% [at 11.5 µM]. Moreover, the activity change, negative = lower viability in assay [3] was 2.19% [at 11.5 µM].

On to `NC(=O)c1cccnc1`, for which the Potency result in assay [1], in assay [2], in assay [3] and in assay [4] was “inactive” in each case.

Turning to `COc1c2occc2cc2ccc(=O)oc12`, the Potency result in assay [1], in assay [2], in assay [3] and in assay [4] was “inactive” in each case.

Source of the values: PubChem BioAssay (NCATS).
